The whole screen tested about 360,000 compounds, of which about 6,200 (1.7%) were called active. This excerpt belongs to a sample that is enriched for actives. Values without a mark were called inactive.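 How the source made its calls: active means inhibition of at least 50% at 20 µM; inactive means the rest.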

This assay is described as follows: inhibition of PEG-3 promoter activity – cell-based, HeLa, luciferase luminescence, primary screen (AID 588405). The conditions noted are these: HeLa PEG-Prom luciferase reporter, overnight, at 20 µM, hits give high values.
On to `COc1ccc(Cl)cc1NC(=O)CCS(=O)(=O)c1ccc(Br)cc1`, for which the inhibition is 21.8%.

Consider `O=C(NNC(=O)c1ccccc1O)c1ccccc1O`, for which the inhibition is 23.7%.

`CCCN(CCC)CCNC(=O)c1cc2c(C)nc3ccccc3c2o1`: the inhibition was 18.8%.

Turning to `CSc1ncnc2c1ncn2CCCNCC1CCCCC1`, the inhibition was -12.2%.

Turning to `CC(=O)N(CN1C(=O)C2CC=CCC2C1=O)c1cccc(Cl)c1` (configuration not stated), the inhibition was 12%.

For `OC[C@@H]1CN(Cc2ccc(Cl)cc2)C[C@H](n2cnc3c(NCc4ccncc4)ncnc32)O1`, the inhibition was 8.27%.

With `COc1ccc(C2=NN(C(=O)c3ccccc3C(=O)O)C(c3ccccc3O)C2)cc1` (configuration not stated), the inhibition is -268%.

Turning to `COc1ccc(S(=O)(=O)N2C[C@H]3CON(C)[C@H]3C[C@H]2c2cccc(Br)c2)cc1`, the inhibition is 6.82%.

As for `CCOc1ccc(Cl)cc1-c1cc(C(=O)NCc2cccs2)[nH]n1`, the inhibition is -9.07%.

As to `CC(=O)N1C[C@@H](CO)[C@@H](N(C)C(=O)c2ccco2)C[C@H]1c1ccccc1`, the inhibition was -9.39%.

On to `CCCc1nc2c(c(=O)c3ccccc3n2C)c(=O)n1C1CCCCCC1`, for which the inhibition was -44.1%.

For `CCCNC(=O)C1(C)CCN1C(=O)C1(c2ccccc2)CC1` (configuration not stated), the inhibition is 8.72%.

In the case of `CC(C)(C)CC(=O)Nc1nc(C(N)Cc2ccc(C(F)(F)F)cc2)cs1` (configuration not stated), the inhibition was 102% (active).

`CC(=O)Nc1cc(-c2ccccc2N(C)C)cn2c(-c3ccc(F)c(Cl)c3)cnc12`: the inhibition was 32%.

Turning to `CCOc1ncccc1C(=O)NNC(=O)c1cccc(S(=O)(=O)Nc2ccccc2OC)c1`, the inhibition is 6.59%.

Take `O=c1[nH]c2ccc(S(=O)(=O)N3CCCC3)cc2[nH]1`: the inhibition was 3.24%.

Consider `CC1(C)CCSC(/C=C/c2ccccc2)=N1`, for which the inhibition is 106% (active).

With `O=C(Nc1cnn(Cc2ccc(Cl)cc2)c1)C1CCCC1`, the inhibition was -29.5%.

As for `CSCC[C@H](NC(=O)CCCn1nnc2ccccc2c1=O)C(=O)O`, the inhibition is 4.76%.

`CSc1nc2ccc(S(=O)(=O)N3CCc4ccccc43)cc2s1`: the inhibition was 52.1% (active).

Turning to `CCCOc1ccc(Cl)cc1Nc1nc(NCCO)nc(N2CCCC2)n1`, the inhibition is 9.9%.

Take `COc1cccc2sc(N(CCCN(C)C)C(=O)CCS(=O)(=O)c3ccccc3)nc12`: the inhibition is 96.4% (active).

For `O=C(Nc1ccc(F)cc1)c1ccc(S(=O)(=O)NCc2cccnc2)cc1`, the inhibition is -20.7%.

For `COc1ccc2c(CN3CCN(S(=O)(=O)c4cccs4)CC3)cc(=O)oc2c1`, the inhibition was 0.03%.

With `O=C(Cc1ncc(C(F)(F)F)cc1Cl)Nc1cccc(Br)c1`, the inhibition was 3.22%.

In the case of `Cc1nc2c(OCC(=O)C(C)(C)C)cccn2c1N(C)Cc1cccs1`, the inhibition was -4.66%.

Turning to `O=C(Nc1ccccc1)C1CCN(C(=O)c2ccc(Br)cc2)CC1`, the inhibition was -7.9%.

With `COc1ccc2c3c1O[C@H]1C[C@@H](O)C=C[C@@]31CCN(C)C2`, the inhibition is -14.7%.

As for `CC1(C(=O)NS(=O)(=O)Cc2cccc(Cl)c2)CCN1C(=O)Cc1ccccc1` (configuration not stated), the inhibition was 8.1%.

Consider `COc1ccc(C(CCN(Cc2ccc(OC)c(OC)c2)C(=O)CCl)c2ccccc2)cc1` (configuration not stated), for which the inhibition was 105% (active).

Take `O=C(CC[C@H]1O[C@@H](n2ccc(=O)[nH]c2=O)[C@H](O)[C@@H]1O)N[C@H](Cc1ccccc1)C(=O)NCc1ccco1`: the inhibition is 8.94%.

Turning to `Nc1cccc(-c2cncc(N3CCN(Cc4ccccn4)CC3)n2)c1`, the inhibition was -8.35%.

For the compound `Cc1nc2ccccc2nc1CC(O)(c1ccccc1)c1ccccc1`, the inhibition is -1.32%.

Regarding `CCCNC(=O)C1(C)CCN1C(=O)Cc1ccc(-c2ccccc2)cc1` (configuration not stated), the inhibition was -9.6%.

Take `O=C(N/N=C\c1cccnc1)c1cc(-c2ccccc2)nc2c(Cl)cccc12`: the inhibition is 32.6%.

Regarding `C/C(=N\Nc1nc(Nc2ccccc2)nc(N2CCOCC2)n1)c1cccs1`, the inhibition is 7.28%.

On to `O=[N+]([O-])c1ccccc1/C=C/CN1CCC(O)CC1`, for which the inhibition is 10.2%.

On to `CCOc1c2ccc(C(=O)NCc3ccc4c(c3)OCO4)cc2nn1C`, for which the inhibition is -10.3%.

For the compound `CN(C)CCNC(=O)c1ccc(-c2cn3c(-c4ccc(Oc5ccccc5)cc4)cnc3cn2)cc1`, the inhibition was 99.7% (active).

In the case of `COC(=O)[C@@H]1C[C@@]2(O)[C@H](O)[C@H](O)[C@H](O)C[C@H]2N1Cc1ccc(C(C)(C)C)cc1`, the inhibition is 2.16%.

As for `Cc1ccc(-c2nnc(-n3nnc4ccccc43)c3ccccc23)cc1`, the inhibition is 6.18%.

In the case of `Cc1cc(Br)cn2c(Cc3ccccc3C(F)(F)F)c(C3CCCCC3)nc12`, the inhibition was 5.05%.

For `CCc1cccc(C)c1NC(=S)N(CCCN1CCN(C)CC1)Cc1cccs1`, the inhibition was 12%.

As for `CC1(C(=O)NS(=O)(=O)c2cccc(OC(F)F)c2)CCN1C(=O)COc1ccc(Cl)cc1` (configuration not stated), the inhibition was -1.93%.

Turning to `COc1ccc(OC)c(Cc2cnc3nc(N)nc(N)c3c2C)c1`, the inhibition is 54.3% (active).

Take `COc1ccc(C2=Nc3ccccc3NC(=O)C2N(C(=O)c2cc3ccccc3[nH]2)c2ccccc2)cc1` (configuration not stated): the inhibition was -169%.

Turning to `NS(=O)(=O)c1ccc(CNC(=O)c2cccc(S(=O)(=O)N3CCc4ccccc43)c2)cc1`, the inhibition was 23.1%.

Regarding `CC(C)CNC(=O)C(=O)NCC(c1ccc2c(c1)OCO2)N1CCOCC1` (configuration not stated), the inhibition is -15.4%.

On to `CCCCOc1ccc(N(CC(=O)NC(C)C)C(=O)CCC(=O)Nc2ccccn2)cc1`, for which the inhibition is -4.29%.

Turning to `COc1cc(SC)ccc1C(=O)Nc1nc(C)cs1`, the inhibition is 99.9% (active).

Turning to `CCN(CC)c1ncnc2c1ncn2[C@H]1CN(Cc2cccs2)C[C@@H](CO)O1`, the inhibition is 5.39%.

As to `COc1ccc(CC(=O)Nc2ccc(-c3nnc(-c4ccc(C)cc4)o3)cc2)cc1`, the inhibition was 51.2% (active).

Turning to `OCCN1CCN(C(=S)c2ccc(-c3ccccc3)cc2)CC1`, the inhibition was 51.7% (active).

Regarding `Cc1cccc(NC(=O)Cn2cc(C(=O)c3ccco3)c3ccccc32)c1`, the inhibition is 8.59%.

Regarding `NCCCNC(=S)NCCCN(Cc1ccc(Cl)cc1)c1ccc(Br)cn1`, the inhibition was 85.8% (active).

Turning to `COc1cccc(CNc2nc(NCc3cccs3)nc3ccsc23)c1`, the inhibition was 57.2% (active).

Take `Cc1ccc(NC(=S)NC(NC(=O)Cc2cccc3ccccc23)C(Cl)(Cl)Cl)cc1` (configuration not stated): the inhibition was 105% (active).

Consider `CCC(C)(C)NC(=O)C(c1cccn1C)N(Cc1ccc(C)cc1)C(=O)Cn1nnc2ccccc21` (configuration not stated), for which the inhibition is 5.59%.

Take `COc1ccc(-c2[nH]ncc2CN(C)Cc2cccnc2)c(F)c1`: the inhibition was 9.62%.

For `Cc1cc(C(C)(C)C)cc(C)c1N`, the inhibition is 6.32%.

Turning to `COc1ccc(NC(=O)c2cc(=O)[nH]c3ccccc23)cc1S(=O)(=O)N1CCOCC1`, the inhibition was -0.23%.

Turning to `CC(=O)NN=C(C)c1ccc(NC(=O)C2CC2)cc1`, the inhibition was -1.94%.

As for `COc1ccc(C(NC(=O)C2CCN(CCCc3ccccc3)CC2)c2cccs2)cc1` (configuration not stated), the inhibition is 2.75%.

As for `O=C1CCC/C=C/C[C@@H](CC(=O)N(CCO)Cc2ccccc2)C(=O)NC[C@H](c2ccccc2)O1`, the inhibition was -18.6%.

In the case of `COc1ccccc1CNC(=O)c1cc(-c2cc(Cl)ccc2C)n[nH]1`, the inhibition is 32.1%.

For the compound `CNc1cc(-c2c(OC)cccc2OC)ncn1`, the inhibition was -4.17%.

For `COc1ccc(-c2ccc(C(=O)NCCN3CCOCC3)c3occc23)c(C)c1`, the inhibition is -2.5%.

Regarding `C=CC[C@@H](CC(=O)N[C@@H](CO)Cc1ccccc1)C(=O)NCCOC(=O)[C@@H](CC=C)CC(=O)OC(C)(C)C`, the inhibition was 4.88%.

As to `O=C(Nc1ccc2ccccc2c1[N+](=O)[O-])c1ccccc1`, the inhibition was -223%.

With `CCN(CC)C(=O)C1=C(C)N(Cc2ccc(F)cc2)C(=O)C(CC(=O)NC2CCCC2)C1` (configuration not stated), the inhibition was 11%.

As to `CCC1(C)Cc2c(sc3nnn(CC(=O)Nc4ccc(Cl)cc4)c(=O)c23)CO1` (configuration not stated), the inhibition is 11.2%.

As for `C=CCc1cccc2cc(C(=O)N3CCN(C(=O)OCC)CC3)c(=O)oc12`, the inhibition is 22.4%.

For `CCC(=O)Nc1nc(C)c(C(=O)Nc2cccc(Cl)c2)s1`, the inhibition was -28.7%.

For the compound `CC1(C(=O)NS(=O)(=O)c2cccc(OC(F)F)c2)CCN1C(=O)C1CC1` (configuration not stated), the inhibition was -2.21%.

As to `COc1ccc(NC(=O)C2Cc3c(-c4ccc5c(c4)OCO5)ccnc3O2)cn1` (configuration not stated), the inhibition was 21.4%.

`O=C(CCl)N(Cc1cccc([N+](=O)[O-])c1)c1cccc(Cl)c1`: the inhibition is 109% (active).

On to `CCCCNc1c(-c2cccc(Sc3ccc(OC)cc3)c2)nc2ccccn12`, for which the inhibition was 92.9% (active).

Regarding `O=C1C=CC(=O)N1c1ccc(N2CCCCC2)cc1`, the inhibition was 108% (active).

As to `O=C(CCCCCn1c(=S)[nH]c2cc3c(cc2c1=O)OCO3)N1CCN(c2ccc(F)cc2)CC1`, the inhibition was -0.75%.

With `COc1cccc(C(NC(C)=O)c2nc(-c3ccccc3OC)cs2)c1` (configuration not stated), the inhibition is -8.65%.

For `O=C(NCc1ccc2c(c1)OCO2)c1cc([N+](=O)[O-])ccc1N1CCOCC1`, the inhibition was 17.4%.

`CCOc1ccc(Nc2nc(Cl)nc(N3CCN(c4ccc(OC)cc4)CC3)n2)cc1`: the inhibition was 22.4%.

As for `CN(C)CCCOc1ccc(-c2ccc3nccn3c2)cn1`, the inhibition was -2.16%.

`OCCc1ccc(NCCc2ccco2)cc1`: the inhibition is -123%.

With `O=C(Nc1ccccc1)c1nnsc1S(=O)(=O)c1ccc(Cl)cc1`, the inhibition was 67.4% (active).

On to `CCCCCCCCCCOC(=O)Cn1c(COc2cccc(OC)c2)[n+](C)c2ccccc21`, for which the inhibition was 102% (active).

`COc1ccc(C(=O)Nc2ccccc2C(=O)N/N=C/c2ccc(O)c(OC)c2)cc1`: the inhibition was 83.7% (active).

With `CN1CCN(c2ccc(NC(=O)c3ccc4c(c3)[nH]c(=O)n4Cc3ccc(F)cc3)cc2)CC1`, the inhibition is 24.3%.

Consider `O=C(N/N=C\c1ccc(Br)cc1)c1ccc(Cn2cccn2)o1`, for which the inhibition was -62.6%.

For the compound `Cc1cc(C)n2nc(C(=O)OC(C)C(=O)c3cc(C)c(C)cc3C)nc2n1` (configuration not stated), the inhibition was -10.9%.

`CCOC(=O)C1=C(C)OC(N)=C(C#N)C1c1cncc(-c2ccc(F)cc2)c1` (configuration not stated): the inhibition was 101% (active).

As for `Cc1cc(=O)oc2c3c(cc(OCC(=O)NCC(O)c4ccccc4)c12)OC(C)(C)CC3` (configuration not stated), the inhibition is 12.4%.

The record behind these values is PubChem BioAssay AID588405 (Sanford-Burnham Center for Chemical Genomics, 2011).
